The results in this text go back to ChEMBL document CHEMBL1961873, “Compounds: GSK PKIS; Assays: Nanosyn kinase panel” (2012).

Usually inhibition stands for the relative decrease from the control value, in per cent.
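Further: mean percent inhibition of PAR-1Balpha kinase activity, reported from the GSK PKIS screen.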

Sequence of Serine/threonine-protein kinase MARK2 (Homo sapiens) (Q7KZI7 whole entry): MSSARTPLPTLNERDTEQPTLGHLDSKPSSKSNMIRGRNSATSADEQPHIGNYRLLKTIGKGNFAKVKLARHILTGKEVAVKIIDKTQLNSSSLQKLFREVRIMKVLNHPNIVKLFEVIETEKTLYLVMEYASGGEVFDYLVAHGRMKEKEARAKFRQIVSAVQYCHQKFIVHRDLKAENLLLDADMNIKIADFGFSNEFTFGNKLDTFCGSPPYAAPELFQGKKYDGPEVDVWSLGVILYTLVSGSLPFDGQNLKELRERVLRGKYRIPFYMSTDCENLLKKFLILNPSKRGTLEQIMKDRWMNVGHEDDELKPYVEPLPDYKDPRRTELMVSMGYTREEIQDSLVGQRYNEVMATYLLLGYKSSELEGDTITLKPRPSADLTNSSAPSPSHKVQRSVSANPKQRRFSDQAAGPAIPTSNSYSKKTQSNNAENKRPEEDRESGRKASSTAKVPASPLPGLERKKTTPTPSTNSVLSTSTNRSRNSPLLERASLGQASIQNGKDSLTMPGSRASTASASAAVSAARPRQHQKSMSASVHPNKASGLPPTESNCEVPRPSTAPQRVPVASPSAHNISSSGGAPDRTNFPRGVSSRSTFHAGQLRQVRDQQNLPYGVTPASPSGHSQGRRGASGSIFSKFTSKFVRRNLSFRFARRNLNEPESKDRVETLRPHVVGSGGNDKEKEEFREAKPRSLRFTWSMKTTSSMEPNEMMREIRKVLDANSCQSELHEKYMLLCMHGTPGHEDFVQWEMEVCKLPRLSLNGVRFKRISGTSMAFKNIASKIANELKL

This assay concerns the target Serine/threonine-protein kinase MARK2 (Homo sapiens) (UniProt Q7KZI7). To be noted: at 0.1 µM.
As for `CCS(=O)(=O)c1ccc(OC)c(Nc2ncc(-c3cccc(-c4ccccc4F)c3)o2)c1`, the inhibition was -5.23%.

Take `C/C(Nc1ccc(S(N)(=O)=O)cc1)=C1/C(=O)Nc2ccccc21`: the inhibition is 2.01%. For `CN(C)CCOc1ccc(-c2cc(-c3ccc4c(c3)CCC4=NO)c(-c3ccncc3)o2)cc1`, the inhibition was -1.72%. In the case of `CCc1cccc(CC)c1/C=C/c1cncc(C(=O)NC)c1`, the inhibition was -0.01%. To `COc1ccc2cc(-c3c(-c4ccncc4)nc(-c4ccc(S(C)(=O)=O)cc4C)n3C)ccc2c1` belongs 0.73%. Turning to `CCS(=O)(=O)c1ccc(OC)c(Nc2ncc(-c3ccccc3Cl)o2)c1`, the inhibition was 1.4%.

`COc1cc2ncn(-c3cc(OCCc4ccccc4)c(C(N)=O)s3)c2cc1OC`: the inhibition was 1%.

In the case of `CN1CCN(CCCNc2nc3ccc(Oc4ccc(NC(=O)Nc5cc(C(F)(F)F)ccc5F)cc4)cc3[nH]2)CC1`, the inhibition was -0.44%.

In the case of `Cc1ccc(NC(=O)c2ccoc2)cc1-c1ccc(C(=O)NCC2CC2)cc1`, the inhibition was -0.93%. As for `COc1ccc2cc(-c3c(-c4ccncc4)nc(-c4ccc([S+](C)[O-])cc4C)n3C)ccc2c1` (centres undefined), the figure is -1.24%; as for `O=C(NCC1CC1)c1ccc(-c2cccc(C(=O)NC3CC3)c2)cc1`, 0.08%; as for `O=C(Nc1n[nH]c2cc(-c3cc(F)ccc3F)ccc12)C1CC1`, -1.51%.

Regarding `COc1cc(N2CCN(C(C)C)CC2)ccc1Nc1nc(Nc2ccc(F)cc2C(=O)NC[C@@H](O)CO)c2cc[nH]c2n1`, the inhibition was determined as 1.97%.

Consider `NC(=O)c1cc(-c2ccncc2)cc(-c2ccccc2)c1N`, for which the inhibition is 2.08%. As for `Fc1ccc(-c2ncn(C3CCNCC3)c2-c2ccnc(Oc3ccc4c(c3)OCO4)n2)cc1`, the inhibition was 0.67%. Consider `FC(F)(F)c1cccc(Nc2nccc(-c3cnn4nc(-c5ccccc5)ccc34)n2)c1`, for which the inhibition was -0.36%. For the molecule `COc1cc2ncn(-c3cc(OCc4ccccc4C(F)(F)F)c(C(C)=O)s3)c2cc1OC`, the inhibition is -0.07%. For the molecule `Fc1ccc(-c2ncn(CCCN3CCOCC3)c2-c2ccncc2)cc1`, the inhibition is -1.95%.

As for `NS(=O)(=O)c1ccc(Nc2cc(-c3ccc(O)c(F)c3)n[nH]2)cc1`, the inhibition is 0.4%.

For the molecule `CN(C)CCCNc1nccc(-c2c(-c3ccc(F)cc3)nn3cc(C(F)(F)F)ccc23)n1`, the inhibition is -0.22%.

In the case of `Fc1ccc(-c2c(-c3ccncc3)nc3n2CCS3)cc1`, the inhibition was 1.04%. With `O=C(Nc1n[nH]c2nc(-c3ccco3)ccc12)C1CC1`, the inhibition worked out at 0.19%.

Regarding `C[C@@H](Oc1cc(-n2cnc3ccc(OCC4CCN(C)CC4)cc32)sc1C(N)=O)c1ccccc1Cl`, the inhibition turned out to be 3.52%. For `c1ccc(-c2n[nH]cc2-c2ccnc(-c3ccc(OCCN4CCOCC4)cc3)c2)nc1`, the inhibition was found to be 4.23%. As for `O=C1Nc2ccccc2/C1=C/Nc1ccc(-n2cncn2)cc1`, the inhibition was 1.47%. Turning to `c1ccc(Oc2ccc(Nc3ncc(-c4ccccc4)o3)cc2)cc1`, the inhibition was -0.89%.

As for `CCN(CC)Cc1ccc(Nc2nccc(-c3cnn4ncccc34)n2)cc1`, the inhibition was determined as 3.28%. Turning to `Cc1ccc(C(=O)NC(C)C)cc1-c1ccc(C(=O)NCC2CC2)cc1`, the inhibition came to 0.38%. For `COc1cc2ncn(-c3cc(OCc4cccs4)c(C(N)=O)s3)c2cc1OC`, the inhibition worked out at 1.68%.

On to `O=C(Nc1ccc(Oc2ccc3[nH]c(NC(=O)c4ccccc4)nc3c2)cc1)Nc1cc(C(F)(F)F)ccc1F`, for which the inhibition is -0.01%. With `COc1ccc(-c2ccc3c(NC(=O)C4CC4)n[nH]c3n2)cc1`, the inhibition amounted to 0.67%. Regarding `COc1cc(Nc2ncc3c(C)nc(-c4cccc(C(F)(F)F)c4)n3n2)cc(OC)c1OC`, the inhibition is 0.26%. For the molecule `Fc1ccc(-c2ncn(C3CCNCC3)c2-c2ccnc(Oc3ccc(F)c(F)c3)n2)cc1`, the inhibition was -0.25%. For `NS(=O)(=O)c1ccc(N/N=C2\C(=O)Nc3ccc(C(=O)NCCCn4ccnc4)cc32)cc1`, the inhibition is 1.13%.
